# Measured values from the supplement of paper PMC6555819.
# Legend:
# Test in all cases: PBM binding z-score (relative to random genomic background probes); higher = stronger binding; sequences stand for … in GC…GCGATTGACAGCGTAGAATGAAGG
# [1] = tested on: FXR:RXRa (NR concentration 270 nM, RXRa partner concentration 90 nM)
# In short: (§1)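 Each nuclear receptor dimer, without ligand, was incubated for 1 h on custom Agilent 4×180K protein-binding microarrays. Binding was detected with antibodies against each partner (one per run), and scanned fluorescence was regression-normalized. The binding z-scores are referenced to random human genomic background probes.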
# [2] = tested on: LXRa:RXRa (NR concentration 270 nM, RXRa partner concentration 90 nM)
# In short: as §1
# [3] = tested on: LXRa homodimer (NR concentration 270 nM)
# In short: as §1
# [4] = tested on: LXRb:RXRa (NR concentration 270 nM, RXRa partner concentration 90 nM)
# In short: as §1
# [5] = tested on: LXRb homodimer (NR concentration 270 nM)
# In short: as §1
# [6] = tested on: PPARa:RXRa (NR concentration 270 nM, RXRa partner concentration 90 nM)
# In short: as §1
# [7] = tested on: PPARg:RXRa (NR concentration 180 nM, RXRa partner concentration 90 nM)
# In short: as §1
# [8] = tested on: PPARg:RXRa 270nM:90nM, anti-RXR (NR concentration 270 nM, RXRa partner concentration 90 nM)
# In short: as §1
# [9] = tested on: PPARg:RXRa 30nM:10nM, anti-RXR (NR concentration 30 nM, RXRa partner concentration 10 nM)
# In short: as §1
# [10] = tested on: PPARg:RXRa 90nM:30nM, anti-RXR (NR concentration 90 nM, RXRa partner concentration 30 nM)
# In short: as §1
# [11] = tested on: PPARg:RXRa DBDmut IVT, anti-RXR (DBD mutation: RXRa K156A/R161A, NR concentration 270 nM, RXRa partner concentration 90 nM)
# In short: as §1
# [12] = tested on: PPARg:RXRa IVT, anti-PPARg (NR concentration 270 nM, RXRa partner concentration 90 nM)
# In short: as §1
# [13] = tested on: PPARg DBDmut:RXRa IVT, anti-PPARg (DBD mutation: PPARg1 K132A/R137A, NR concentration 270 nM, RXRa partner concentration 90 nM)
# In short: as §1
# [14] = tested on: PPARg DBDmut IVT, anti-PPARg (DBD mutation: PPARg1 K132A/R137A, NR concentration 270 nM)
# In short: as §1
# [15] = tested on: PPARg homodimer (NR concentration 180 nM)
# In short: as §1
# [16] = tested on: PXR:RXRa (NR concentration 270 nM, RXRa partner concentration 90 nM)
# In short: as §1
# [17] = tested on: PXR homodimer (NR concentration 270 nM)
# In short: as §1
# [18] = tested on: RARa:RXR (NR concentration 270 nM, RXRa partner concentration 90 nM)
# In short: as §1
# [19] = tested on: RARa homodimer (NR concentration 270 nM)
# In short: as §1
# [20] = tested on: RARb:RXRa (NR concentration 270 nM, RXRa partner concentration 90 nM)
# In short: as §1
Sequence,PBM binding z-score [1],PBM binding z-score [2],PBM binding z-score [3],PBM binding z-score [4],PBM binding z-score [5],PBM binding z-score [6],PBM binding z-score [7],PBM binding z-score [8],PBM binding z-score [9],PBM binding z-score [10],PBM binding z-score [11],PBM binding z-score [12],PBM binding z-score [13],PBM binding z-score [14],PBM binding z-score [15],PBM binding z-score [16],PBM binding z-score [17],PBM binding z-score [18],PBM binding z-score [19],PBM binding z-score [20]
GCTAGTTGGTCTGTAAAAGGTCACACACCGGTCG,3.27,4.45,4.26,3.98,0.57,4.33,2.5,4.63,2.19,4.12,0.547,2.28,0.389,-0.363,4.38,4.79,1.16,5.54,1.67,3.87
CTCGACAGGTCGGTTGAGGTGAGTATACGGATAA,1.43,-0.211,-0.296,-0.278,-0.791,0.423,0.166,-0.237,-0.356,-0.324,-0.656,0.236,-0.149,-0.718,-0.0437,0.653,-0.282,0.493,-0.539,0.905
CGTCCAAGGACAAGGTCAGTGAAAGAGACTCGAA,1.56,1.45,-0.433,1.46,-0.506,2.39,0.883,1.23,-0.0239,0.648,0.434,0.71,-0.797,-1.03,1.03,1.61,0.632,2.38,-0.259,3.93
TTACTAAGGTGAGCTGAGGTCGTTGATCCAACTC,2.26,1.54,-0.344,1.04,-0.663,1.97,0.363,1.26,0.174,0.711,2.04,2.66,0.501,0.0653,0.306,5.17,0.515,2.16,-0.407,2.07
CCAGACAGGTGATAGGTAACTCAGTCTGGTACGC,-0.225,-0.0796,-0.151,-0.0572,-0.589,0.765,1.82,2.56,0.858,1.92,0.575,0.559,-0.871,0.0703,0.624,-0.293,-0.225,0.152,0.246,0.0928
CCGACTGGGGCAAGGGTTACCATACTCAGTACGA,0.0555,0.199,-0.283,0.579,-0.86,3.84,8.6,7.56,6.82,7.87,3.17,4.93,-0.628,-1.19,0.0321,0.443,-0.412,1.53,-0.348,1.57
TCTACTAGTTGATTAGGGCAACCGAAACAGCGGA,-0.0181,-0.4,-0.422,0.0832,-0.553,0.777,0.366,1.66,3.06,2.31,1.59,1.11,-0.0224,-0.068,-0.343,0.00114,-0.203,0.226,-0.458,0.694
ACTTACGTGTCAACGAGGTTATAGCACGCGTATA,0.812,1.03,0.113,1.02,0.0422,1.84,0.927,0.653,0.374,0.627,0.785,1.07,0.246,0.671,0.479,1.26,0.652,1.65,0.0685,1.2
CGTCCAAGGTCAGTAGGTCAGTGAAAGCGACGTG,4.68,3.18,0.336,2.78,0.0496,5.1,6.2,6,2.74,4.9,5.03,6.09,0.33,0.924,4.32,3.23,0.64,4.46,1.39,5
TCTTGTAGATCACCAGGTTAAGAAAGCTGGCCAA,0.657,0.602,-0.148,0.696,0.00375,1.47,0.304,2.21,3.04,2.67,2.51,1.98,-0.0157,0.181,0.18,0.513,-0.16,0.889,0.399,0.639
CCTCGGAGGACAACGGGAGGTCAGAGCTGCCAGA,1.17,2.32,1.9,1.52,-0.594,2.1,0.336,0.563,-0.741,-0.147,-0.505,0.451,-1.39,-1.24,2.26,2.45,0.352,2.8,0.367,2.92
TCTCGGAGGACACGAAATGTCAGAGCTCGACATC,0.755,0.358,-0.2,0.313,-0.55,0.168,0.208,1.09,2.37,1.62,1.31,-0.0738,0.273,-0.287,-0.365,-0.0137,-0.515,0.332,-0.679,1.56
AGTCAAAGTTAATCTAGGTAACGTAAGATATGCT,0.59,0.213,-0.267,-0.245,-0.44,1.29,1.78,1.41,0.619,0.829,2.39,4.39,1.49,1.19,-0.261,-0.201,0.136,0.155,0.301,0.39
TCTTGTAGATCAGTAGGTTAAGAAAGCTGGCCAA,0.172,0.646,0.128,0.552,0.098,1.12,0.0222,1.98,2.94,2.31,2.89,2.61,0.246,0.243,0.822,0.448,0.0641,0.921,0.433,0.272
